These results are taken from PubChem BioAssay (Tox21).

Assay [1] is described as follows: qHTS assay for small molecule agonists of the p53 signaling pathway (AID 651631; calls by dose curve; note: nearly all actives have a fitted effect of over 15% in size). A digest of the protocol:
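Read-out is beta-lactamase FRET fluorescence measured 2 h after substrate addition at room temperature, in HCT-116 cells with a p53 response element-driven reporter exposed to compounds for 16 h at 37 °C.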

Assay [2] can be described thus: qHTS assay for small molecules that induce genotoxicity in human embryonic kidney cells expressing luciferase-tagged ATAD5 (AID 651632). Note: nearly all actives have a fitted effect of over 15% in size. A digest of the protocol: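 Quantitative HTS in HEK293T expressing luciferase-tagged ATAD5, whose levels rise upon DNA damage. Exposure ran 16 hr at 37C and 5% CO2, with luminescence read 30 min after Amplite addition at room temperature.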
(Quantitative high-throughput screening tests each substance at several concentrations.)

A short description of assay [3]: qHTS assay for small molecule agonists of the p53 signaling pathway - cell viability (AID 651633; calls by dose curve;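 note: p53RE-bla HCT reporter cells with a stable beta-lactamase p53 reporter; series mostly up to about 83 µM; nearly all actives have a fitted effect of over 30% in size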). Put shortly:
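Viability counter-read: CellTiter-Glo luminescence (30 min, room temperature) in the same p53RE-bla plates. These plates had been exposed to compounds for 16 h at 37 C.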

Assay [4] is described as follows: qHTS assay for small molecules that induce genotoxicity in human embryonic kidney cells expressing luciferase-tagged ATAD5 - cell viability (AID 651634; calls by dose curve; note: nearly all actives have a fitted effect of over 25% in size). Put shortly:
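After 15.5 hr incubation with compound at 37C, 5% CO2, HEK293T ATAD5-luciferase cells received CellTiter-Fluor reagent; fluorescence intensity was quantified following 30 min at 37C.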

The nature of assay [5]: qHTS assay for small molecule disruptors of the mitochondrial membrane potential - cell viability (AID 720634; calls by dose curve;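 note: human HepG2 liver cancer cells; series mostly up to about 83 µM; nearly all actives have a fitted effect of over 20% in size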). Put shortly:
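ATP-based luminescent viability readout (CellTiter-Glo, 30 min, room temperature) in HepG2 cells multiplexed with the m-MPI membrane potential dye; compound exposure lasted 1 hr at 37 C.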

Assay [6] can be described thus: qHTS assay for small molecule disruptors of the mitochondrial membrane potential (AID 720635). Put shortly: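 Mitochondrial membrane potential tracked with Mito-MPS dye, red aggregates (ex 540/em 590 nm) against green monomers (ex 490/em 535 nm). Compound treatment 1 hr at 37C, dye 30 min in HepG2.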
Assay [7] is described as follows: qHTS assay to test for compound auto fluorescence at 590 nm (red) in HepG2 cells (AID 720674). A digest of the protocol:
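We screened compounds on adherent HepG2 cells, incubating them for an hour at 37 C in 5% CO2 before reading emission at 590 nm under 540 nm excitation; values reflect equivalence to Rose Bengal sodium fluorescence.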

A short description of assay [8]: qHTS assay to test for compound auto fluorescence at 535 nm (green) in HepG2 cells (AID 720675).
The nature of assay [9]: qHTS assay to test for compound auto fluorescence at 590 nm (red) in HEK293 cells (AID 720679). Put shortly: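 Plates of HEK293 cells (10% dialyzed FBS) are treated with 23 nL compound or DMSO vehicle after a 4-5 hr attachment period, incubated overnight at 37C, and read for red fluorescence at 540/590nm.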
A short description of assay [10]: qHTS assay to test for compound auto fluorescence at 535 nm (green) in HEK293 cells (AID 720680).
A short description of assay [11]: qHTS assay to test for compound auto fluorescence at 460 nm (blue) in HEK293 cell free culture (AID 720681). A digest of the protocol: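 Blue fluorescence (Ex 405/Em 460 nm, triamterene-equivalent) was read immediately after pin transfer of compound or DMSO into medium (DMEM, 10% FBS) without cells.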
Assay [12] in a line: qHTS assay to test for compound auto fluorescence at 535 nm (green) in HEK293 cell free culture (AID 720682). Put shortly: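 Fluorescein serves as the green reference fluorophore; each compound's intrinsic emission at 535 nm (excitation 485 nm) is reported as an equivalent amount of that dye, measured in serum-containing DMEM without cells.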
Assay [13] can be described thus: qHTS assay to test for compound auto fluorescence at 590 nm (red) in HEK293 cell free culture (AID 720683). A digest of the protocol:
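Red-channel autofluorescence of compounds in culture medium (DMEM, 10% FBS), no cells, measured at 540/590 nm. Rose Bengal sodium is the reference fluorophore for equivalence.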

The nature of assay [14]: qHTS assay to test for compound auto fluorescence at 590 nm (red) in HepG2 cell free culture (AID 720684). Put shortly:
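Cell-free; medium MEM + 10% FBS; compound or DMSO added by pintool; read Ex 540/Em 590 nm; Rose Bengal sodium as red reference fluorophore.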

A short description of assay [15]: qHTS assay to test for compound auto fluorescence at 460 nm (blue) in HepG2 cell free culture (AID 720685). Put shortly:
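Cell-free plates of MEM plus 10% FBS received 23 nL compound or DMSO vehicle; blue-channel (405/460 nm) intensity scored against triamterene as reference fluorophore.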

The nature of assay [16]: qHTS assay to test for compound auto fluorescence at 460 nm (blue) in HepG2 cells (AID 720687). A digest of the protocol:
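Blue-channel autofluorescence (Ex/Em 405/460 nm, triamterene-equivalent) was measured after 1 hr compound exposure at 37 C, 5% CO2. Cells were HepG2, plated overnight at 37 C in MEM plus 10% FBS.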

For assay [17], the target named is Glucocorticoid receptor (Homo sapiens) (UniProt P04150). The experiment in a line: qHTS assay to identify small molecule agonists of the glucocorticoid receptor (GR) signaling pathway (AID 720691; active = well fitted activation curve with a large enough effect in the signal ratio in the repeat runs, not every such curve was filed as active; the % refers to the signal ratio). Put shortly:
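Cells: GR-bla HeLa, endogenous GR with stably integrated GRE-beta-lactamase reporter. Treatment 18 h, 37 C, compounds delivered in DMSO. Detection via LiveBLAzer B/G FRET substrate, 2 h RT, fluorescence intensity.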

The target is the same in assay [18]. The experiment in a line: qHTS assay to identify small molecule antagonists of the glucocorticoid receptor (GR) signaling pathway (AID 720692; active = well fitted inhibition curve with a large enough effect in the signal ratio in the repeat runs, not every such curve was filed as active; the % refers to the signal ratio; note: potency is the fitted concentration of half-maximal effect). A digest of the protocol:
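Quantitative HTS in antagonist format: HeLa cells expressing endogenous GR and a stably integrated GRE-bla reporter, stimulated with 5 nM dexamethasone (final) alongside test compounds for 18 h.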

A short description of assay [19]: qHTS assay to test for compound auto fluorescence at 460 nm (blue) in HEK293 cells (AID 720678). A digest of the protocol:
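After cell attachment (4-5 hr, 37C), compounds were pinned onto HEK293 monolayers in 10% dialyzed FBS medium. The blue channel (405/460 nm) was read following overnight culture. Equivalency was calculated against triamterene.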

Assay [20] in a line: qHTS assay to test for compound auto fluorescence at 535 nm (green) in HepG2 cell free culture (AID 720686).

Inconclusive results are not listed. The source made the active and inactive calls. Unless noted, calls come from the whole dose curve; as a rule, active = well fitted curve in the direction sought with a large enough effect in the repeat runs; inconclusive = weak or mixed curves; inactive = no such curve, though single readings can be large; an effect the other way counts as inactive or inconclusive.

Glucocorticoid receptor (Homo sapiens), sequence (P04150 whole entry, looked up): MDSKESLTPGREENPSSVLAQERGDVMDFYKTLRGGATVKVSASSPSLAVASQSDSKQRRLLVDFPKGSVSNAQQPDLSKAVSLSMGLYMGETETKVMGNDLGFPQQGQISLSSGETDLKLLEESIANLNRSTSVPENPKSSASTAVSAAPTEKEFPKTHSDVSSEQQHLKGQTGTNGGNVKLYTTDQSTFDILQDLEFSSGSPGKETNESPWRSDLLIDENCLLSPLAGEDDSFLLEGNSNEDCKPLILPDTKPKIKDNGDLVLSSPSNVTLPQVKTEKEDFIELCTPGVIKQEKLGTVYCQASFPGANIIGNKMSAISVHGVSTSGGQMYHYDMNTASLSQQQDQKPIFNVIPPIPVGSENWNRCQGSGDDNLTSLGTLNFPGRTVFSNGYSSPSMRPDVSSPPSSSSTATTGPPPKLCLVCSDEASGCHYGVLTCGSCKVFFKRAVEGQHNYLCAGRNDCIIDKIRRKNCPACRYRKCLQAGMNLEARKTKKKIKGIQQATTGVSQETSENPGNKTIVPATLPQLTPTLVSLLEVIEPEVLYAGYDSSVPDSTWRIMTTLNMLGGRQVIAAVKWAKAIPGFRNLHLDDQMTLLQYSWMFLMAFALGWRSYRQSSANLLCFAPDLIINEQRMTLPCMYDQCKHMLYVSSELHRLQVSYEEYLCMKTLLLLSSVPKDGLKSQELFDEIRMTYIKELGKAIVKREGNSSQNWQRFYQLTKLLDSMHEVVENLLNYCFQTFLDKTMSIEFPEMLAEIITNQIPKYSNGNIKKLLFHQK

Consider `OCC1CO1` (configuration not stated), for which the Potency entry in assay [1], in assay [2], in assay [3], in assay [4], in assay [5] and in [6] was “inactive” throughout. The Potency result in assay [17] and in assay [18] was “inactive” each time. Besides, the compound was called inactive in assay [7], in assay [8], in [9], in assay [10], in assay [11] and in assay [12]. Besides, the outcome in [13], in assay [14], in assay [15] and in assay [16] was inactive.
Consider `CCOc1cccc(C2(N3CCN(c4ccccc4)CC3)CCC(C)CC2)c1` (configuration not stated), for which the Potency result in assay [1], in [2], in [3], in [4], in [5] and in assay [6] was “inactive” throughout. In addition, the Potency entry in [17] and in assay [18] was “inactive” each time. In addition, the compound was classed as inactive in assay [7], in assay [8], in assay [19], in [9], in assay [10] and in assay [11]. In addition, the compound was called inactive in assay [12], in [13], in [14], in [15] and in assay [16].
Turning to `CC(Oc1cccc(Cl)c1)C(=O)O` (configuration not stated), the Potency entry in [1], in assay [2], in assay [3], in assay [4], in assay [5] and in assay [6] was “inactive” each time. Also, the Potency entry in assay [17] and in assay [18] was “inactive” in each case. The result in assay [7], in assay [8], in assay [19], in assay [9], in assay [10] and in assay [11] was inactive. In addition, the outcome in assay [12], in [13], in assay [14], in assay [15], in [20] and in [16] was inactive.
As to `Nc1cc(Cl)cc(C(=O)O)c1Cl`, the Potency result in [1], in assay [2], in assay [3], in assay [4], in assay [5] and in assay [6] was “inactive” in each case. The compound was called inactive in [7], in assay [8], in assay [19], in assay [9], in assay [10] and in assay [11]. In addition, the result in assay [12], in assay [13], in assay [14], in [15] and in [16] was inactive.
For the compound `C[C@]12CC[C@H]3[C@@H](CCC4=CC(=O)CC[C@@H]43)[C@@H]1CC[C@@H]2OC(=O)CCc1ccccc1`, the Potency result in assay [1], in [2], in assay [3], in assay [4], in [5] and in assay [6] was “inactive” in each case. For the same compound, the Potency entry in assay [17] was “inactive”. For the same compound, the compound was classed as inactive in [7], in [8], in [19], in assay [9], in assay [10] and in assay [11]. Also, the result in assay [12], in [13], in assay [14], in [15], in assay [20] and in [16] was inactive. The Potency in assay [18] is 6.74 µM (active).
As for `CC(O)CN1CCN(CC(=O)[O-])CCN(CC(=O)[O-])CCN(CC(=O)[O-])CC1.[Gd+3]` (configuration not stated), the Potency result in assay [1], in [2], in assay [3], in assay [4], in [5] and in assay [6] was “inactive” in each case. Also, the Potency entry in [17] and in assay [18] was “inactive” each time. Also, the result in assay [7], in [8], in assay [19], in [9], in assay [10] and in assay [11] was inactive. The call in [12], in assay [13], in assay [14], in assay [15], in [20] and in assay [16] was inactive.
Turning to `CNC(=O)Oc1cccc(N=CN(C)C)c1`, the Potency result in assay [1], in assay [2], in assay [3], in assay [4], in assay [5] and in assay [6] was “inactive” in each case. For the same compound, the compound was classed as inactive in [7], in assay [8], in [19], in assay [9], in assay [10] and in assay [11]. Also, the compound was classed as inactive in assay [12], in assay [13], in [14], in assay [15], in assay [20] and in assay [16].
